Hits are enriched below; roughly 1.3% of the tested compounds scored in any of these assays.
Mito fusion yeast = qHTS Assay for Small Molecule Inhibitors of Mitochondrial Division or Activators of Mitochondrial Fusion; S. cerevisiae fusion-defective mutant growth rescue, CellTiterGlo 48 h; Potency, µM (doses to about 46.1 µM), inactives show at the highest dose growth rescue (activation), hits mostly activators; 0.23% of 320,000 active; also: potency is read from the fitted curve at half-maximal effect; % of control where 0% means no effect; nearly all actives have a fitted effect of over 45% in size
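Read-out: ATP-based luminescence (CellTiterGlo, 10 min ambient) reporting growth of fusion-defective ts yeast after 48 hours at 37C on glycerol/ethanol YPEG medium in the presence of compound.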
TCR act = Activators of T cell receptors: qHTS campaign; primary human leukocytes, anti-CD3, IL-2 HTRF, 48 h; Potency, µM (top dose mostly 9.22 µM), for the others: at the highest dose activation of IL-2 secretion, actives largely listed as activators; 330,000 tested, under 10 active; AID 504894, 2011; also: % of control where 0% means no effect
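1) Mix primary human leukocytes, a-CD3 beads and compound. 2) Incubate 48 hr. 3) Add HTRF IL-2 reagents (a-IL-2-K, a-IL-2-d2).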
BCR signal inh = qHTS Assay to Find Inhibitors of Chronic Active B-Cell Receptor Signaling; ABC-DLBCL IkBa-CBG/CBR reporter, luminescence ratio, 4 h; Potency, µM (titrated, usually from 46.1 µM), for the others: at the top dose activity change, negative = inhibition, most hits filed as inhibitors; 0.05% of 340,000 active; active = well fitted inhibition curve with a large enough effect in the signal ratio, with a control signal flat, not every such curve was filed as active; inconclusive = small, poorly fitted or top-dose-only effect, or effect the other way, or a change in a side signal; the % refers to the signal ratio;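 also: potency is read from the fitted curve at half-maximal effect; plate controls were basal doxycycline-induced cells for no effect and cells given 10 µM MG132 for full effect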
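TMD8 human ABC-DLBCL cells with doxycycline-inducible IκBα–green luciferase fusion and unfused red luciferase, in 0.5% FBS medium; compounds up to 46 uM, 4 h at 37C. Green/red luminescence ratio, filter-overlap corrected, fitted to concentration-response curves.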
IL-2 act = qHTS of IL-2 Activators | IL-2 activation reporter assay, cell-based qHTS; stimulated with anti-CD3/CD4/CD28 beads; in transgenic mouse T cells | activation, % (series mostly up to about 46 µM) | 0.065% of 360,000 active; in the data active = activation above about 50%; inconclusive = mostly about 30% to 49%; also: 0% is about no effect
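Screening format: compound pinned onto unstimulated transgenic mouse T cells, 60 min incubation, then anti-CD3/anti-CD4/anti-CD28 bead stimulation for 18 hours at 37 degrees C, followed by EGFP and DsRed detection.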
PTHR1 agonist = qHTS for PTHR1 Agonists: Primary Screen. AID 743266, 2014. HEK293 GP2 PTHR1 cells, GloSensor cAMP luminescence, 1 h. 0.075% of 410,000 active. Potency, µM (highest dose often 115 µM), inactives show top-dose activation, most hits filed as activators; also: potency is read from the fitted curve at half-maximal effect; nearly all actives have a fitted effect of over 55% in size
Target sequence (Q03431 whole entry, looked up): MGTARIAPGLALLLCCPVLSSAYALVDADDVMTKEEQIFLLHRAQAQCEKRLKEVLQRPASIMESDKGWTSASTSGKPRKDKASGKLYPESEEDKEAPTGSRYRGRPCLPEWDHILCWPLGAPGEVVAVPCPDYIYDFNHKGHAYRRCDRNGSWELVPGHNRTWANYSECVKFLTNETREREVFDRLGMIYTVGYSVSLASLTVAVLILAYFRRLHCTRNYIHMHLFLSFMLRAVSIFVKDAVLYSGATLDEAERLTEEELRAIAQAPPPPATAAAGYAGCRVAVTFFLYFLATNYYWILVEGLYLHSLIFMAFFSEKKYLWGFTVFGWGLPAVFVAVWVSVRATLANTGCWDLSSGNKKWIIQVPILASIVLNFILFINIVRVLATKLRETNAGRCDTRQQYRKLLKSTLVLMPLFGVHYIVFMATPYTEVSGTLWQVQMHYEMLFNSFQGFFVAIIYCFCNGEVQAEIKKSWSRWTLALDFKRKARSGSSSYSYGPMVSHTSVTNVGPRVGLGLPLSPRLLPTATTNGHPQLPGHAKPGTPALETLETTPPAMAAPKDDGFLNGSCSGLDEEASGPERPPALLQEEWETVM
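HEK-293-derived GP2 cells expressing PTHR1 and a GloSensor cAMP reporter, 3,000/well, plated overnight, given luciferin plus IBMX (each 0.5 mM as added) for 1 h at 37 °C, then compound for 1 h at 37 °C. Luminescence was read after 15 min at room temperature.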
BRCA1 expr act = qHTS Assay to Identify Small Molecule Activators of BRCA1 Expression | AID 624202, 2012 | MCF7-BRCA1-FFLuc reporter, luminescence, 48 h; response scale: scaled: vehicle 0%, 10 µM genistein 100% | 1.1% of 380,000 active | Potency, µM (top dose mostly 46.1 µM), inactives show at the top dose activation, usual class: activators; also: potency is read from the fitted curve at half-maximal effect; nearly all actives have a fitted effect of over 80% in size
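Reporter cells (MCF7, BRCA1 promoter-firefly luciferase) received library compounds across a concentration series for 48 h. End-point luminescence was measured and concentration-effect curves derived after normalization.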
Numbers without * were called inactive; i = inactive; ? = inconclusive; . = not tested or not shown; ! = not active in a repeat; [ ] = dose if it differs, or a comment. Unless noted, calls follow the shape of the dose curve; as a rule, active = well fitted curve in the direction sought with a large enough effect; inconclusive = small, poorly fitted or top-dose-only effect, or another doubt; inactive = no such curve, though single readings can be large; an effect the other way counts as inactive or inconclusive.

SMILES	Mito fusion yeast	TCR act	BCR signal inh	IL-2 act	PTHR1 agonist	BRCA1 expr act
CCOc1ccc(C2CC=C(C(C)=O)CN2S(=O)(=O)c2ccc(C)cc2)cc1 (stereo not drawn)	.	.	.	-1	-8%	4%
COc1ccc(NC(=O)Cn2c(SCc3ccc(F)cc3)nc3cccnc32)c(OC)c1	.	.	.	.	-46%	.
O=C(Nc1ccc2ccccc2c1)c1cnccn1	-2%	5%	?	2	-19%[57.5 µM]	?
CCOC(=O)CNC(=O)c1ccc(SCC)cc1	-3%	-3%	4%	2	15%	13µM*
Cc1ccc(C23CC4CC(CC(CC(=O)NC(C)(C)CO)(C4)C2)C3)cc1	18µM*	-1%	-7%	1	-89%	-27%
CC1CC(C)CN(C(=O)CSc2nnc(-c3ccc(F)cc3)o2)C1 (stereo not drawn)	6%	-9%	8%	-4	-35%	0%
CC(C)(C)CC(=O)O/N=C(\N)c1ccccn1	2%	-2%[46.1 µM]	?	-1	-8%	5µM*
CC(=NNc1ccc([N+](=O)[O-])cn1)c1ccccc1	.	-2%	.	-4	-16%	10µM*
CC(=O)N1N=C(c2ccc(C)cc2)CC1c1ccc2c(c1)OCO2 (stereo not drawn)	4%	3%	?	-2	-22%	4.5µM*
C[N+](C)(C)c1ccc(/C=C2\C=Cc3ccccc32)cc1	.	.	.	.	.	-9%
COc1ccccc1N1CCN(C(=O)/C=C/c2ccco2)CC1	1%	0%[46.1 µM]	-5%	6	i	74%
CC(C)(C)C(=O)c1c(N)[nH]c(C(=O)c2ccccc2)c1-c1ccc(C(F)(F)F)cc1	.	.	.	0	-18%	11%
Clc1ccc(OCc2cc(-c3ccccc3)no2)cc1Cl	7%	6%	?	-2	-4%[57.5 µM]	14µM*
Cc1nc2ccc(NC(=O)CS(=O)(=O)c3ccc(F)cc3)cc2s1	-14%	-1%	?	-1	-4%	11µM*
O=C1OC(c2ccccc2)=C/C1=C/N1CCCCC1	-2%	3%	?	-2	-15%[57.5 µM]	4µM*
Nc1ccccc1C#Cc1ccc2[nH]ccc2c1	.	-2%	.	0	-67%	10µM*
COc1cccc2cc(-c3cn4ccc(C)cc4n3)c(=O)oc12	.	1%	.	-2	-23%[57.5 µM]	7.1µM*
CCCCOc1ccc(C(=O)Nc2ccc3c(c2)OCO3)cc1	-1%	5%	-2%	0	-28%	10%
CC1CCC(NC(=O)CCNC(=O)c2ccc(Br)cc2)CC1 (stereo not drawn)	3%	-2%	-6%	-2	-7%	4.5µM*
CCOC(=O)c1ccc(NC(=O)Cn2nnc3ccccc32)cc1	3%	-2%	?	0	-22%	4µM*
S=C(Nc1ccc2c(c1)OCO2)N1CCN(Cc2ccco2)CC1	2%	1%	?	1	-79%	3.5µM*
COC(=O)Cn1cc(/C=C/c2cc[n+](C)cc2)c2ccccc21	0%	2%	-1%	2	i	7%
COc1ccc(NC(=O)c2ccc(=O)oc2)cc1	-4%	-14%	-12%	1	-20%[57.5 µM]	26%
COc1cccc(N2CCN(c3cnc4ccccc4n3)CC2)c1	-9%	9%	-18%	-2	-24%	2µM*
O=C(Cc1ccccc1[N+](=O)[O-])NCc1ccccc1Cl	0%	3%	-2%	0	-6%[57.5 µM]	?
SMILES	Mito fusion yeast	TCR act	BCR signal inh	IL-2 act	PTHR1 agonist	BRCA1 expr act
O=C(CN1C(=O)c2ccccc2S1(=O)=O)c1ccccc1	-1%	2%	?	0	i	-73%
COc1cc2c(c(OC)c1OC)-c1ccc(NC(=O)c3ccccc3)c(=O)cc1[C@@H](NC(C)=O)CC2	-16%	6%	22µM*	0	i	10%
Cc1cc(SCC(=O)NCCC2=CCCCC2)nc2ccccc12	10%	-5%[46.1 µM]	1%	-5	-37%	-28%
CCN(CCn1cccn1)C(=O)CCc1nnc(CCCc2ccccc2)o1	-10%	12%	?	-1	-8%	13µM*
O=C(CC(SCCO)c1ccc2c(c1)OCO2)c1cccs1 (stereo not drawn)	0%	-1%	?	-1	-15%[57.5 µM]	10µM*
COc1ccccc1NS(=O)(=O)c1ccc2oc(SCc3ccc(F)cc3)nc2c1	3%	-2%[46.1 µM]	5%	-1	-32%	-60%
Cc1onc(-c2ccccc2Cl)c1C(=O)NNC(=O)c1ccccc1F	-3%	-13%	?	-1	i	-14%
Cc1nc2cc(OC3(C)CCN(Cc4ccc(OC(F)(F)F)cc4)C3)ccc2s1 (stereo not drawn)	.	.	.	-1	-22%	-12%
C#CCN(C[C@@H]1[C@@H](OC(=O)NCc2ccc(OC)c(OC)c2)[C@@H](OC(=O)NCc2ccc(OC)c(OC)c2)CN(C(=O)OC(C)C)N1C(=O)OC(C)C)S(=O)(=O)c1ccc(C)cc1	.	.	.	-1	-1%	8%
CN(C)c1cccc(-c2csc(N3CCC(C(N)=O)CC3)n2)c1	.	1%	3%	-3	-6%	?
O=C(Nc1ccc2c(c1)oc1ccccc12)N1CCOCC1	3%	-4%	?	1	-3%[57.5 µM]	6.3µM*
Cc1ccc(S(=O)(=O)NC2c3cccc4cccc(c34)C2Sc2ncccn2)cc1 (stereo not drawn)	14µM*	1%[46.1 µM]	-1%	0	i	-52%
O=C(Nc1nc(-c2ccco2)c(-c2ccco2)s1)c1c(F)cccc1Cl	13µM*	.	?	2	-3%	-18%
COCCN(Cc1cc2cc(C)cc(C)c2nc1Cl)C(=O)Nc1ccccc1	12%	5%	16µM*	-1	0%[57.5 µM]	-61%
O=C(CCSc1ccccc1)Nc1nc2c(s1)CCCC2	12%	1%	?	-1	-4%[57.5 µM]	11µM*
Cc1ccc(NC(=O)C(=S)NCc2ccco2)cc1	0%	-1%	?	1	-33%[57.5 µM]	7.1µM*
O=C(CN1C(=O)c2cccc3cccc(c23)C1=O)NCCN1CCOCC1	2%	2%	7%	0	-11%	2%
C=CCn1c(SCC(=O)NC2CCCC2)nc2c([nH]c3ccccc32)c1=O	1%	3%	0%	1	i	-16%
C/C(=N\Nc1nccnc1Cl)c1ccc(F)cc1	6%	0%	?	2	i	8.9µM*
CCOc1ccc(/C=N/OCC(=O)Nc2ccc(OCc3ccccc3)cc2)cc1OC	8%	-10%[46.1 µM]	-3%	-4	-5%	7.9µM*
CCOc1ccc(NS(=O)(=O)c2ccc(NC(=S)NC(=O)CC(C)C)cc2)cc1	?	5%	0%	1	-9%	-70%
